Potency, max response and activation data for seven compounds are collected here from PubChem BioAssay (NCATS).

Several values for one entry are separate records, joined by “and”; a condition that tells them apart may be missing. Identical values can stand only once. Inconclusive results are not listed. Activity calls are given as the source filed them. Unless noted, calls follow the shape of the dose curve; as a rule, active = well fitted curve in the direction sought with a large enough effect; inconclusive = small, poorly fitted or top-dose-only effect, or another doubt; inactive = no such curve, though single readings can be large; an effect the other way counts as inactive or inconclusive. Bounds are passed on as bounds.

The nature of assay [1]: Cell Viability - HepG2 (AID 433; calls by dose curve;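 also: potency is read from the fitted curve at half-maximal effect; cells exposed to compound for 40 hours; potency for ATP loss meaning cytotoxicity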). To be noted: qHTS. An outline of the steps:
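Read-out is luciferase-based quantitation of cellular ATP as a measure of viable HepG2 cells after 40 h treatment at 37 °C. Signal decrease is scaled between DMSO-only and 100 uM tamoxifen controls, with AC50 fitted by the Hill equation.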
For orientation: Quantitative high-throughput screening tests each substance at several concentrations.

A short description of assay [2]: Cell Viability - Mesenchymal (AID 546).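 Also: cells exposed to compound for 40 hours before reading.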 To be noted: mesenchymal cells viability, qHTS; activity change, negative = cytotoxicity: at 91.7 µM (top of the series). An outline of the steps:
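In this qHTS cytotoxicity format, glomerulus-derived human mesenchymal kidney cells received compound for 40 hr, then luciferase-based ATP quantitation. Concentration-response data were fitted with the Hill equation.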

Assay [3] can be described thus: Cellular Toxicity (caspase-3) Jurkat (AID 655).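 Also: cells exposed to compound for 16 h at 37 °C before reading.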 To be noted: Jurkat caspase-3 activation, luminescence; caspase-3 activation: at 92.2 µM (top of the series), DMSO = 0%, tamoxifen = 100%. The procedure, abridged: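 5000 Jurkat cells/well; compound 16 hr, 37 °C; Caspase-Glo 3/7 added, 20 min RT; luminescence read. Norm: DMSO = 0%, tamoxifen 100 uM = 100%. AC50, Hill model.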

Assay [4] is described as follows: Cell Viability - LYMP1-002 - Assay at 16 hr (AID 948).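 Also: 0% = DMSO alone and full effect = 92 µM tetraoctylammonium bromide.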 To be noted: LYMP1-002 lymphoblastoid cell viability; series mostly up to 92.2 µM. An outline of the steps:
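Seed 2500 LYMP1-002 cells per well in complete medium and hold 5 hr at 37 C. Add compound across a concentration series and incubate 16 hr at 37 C. Add CellTiter-Glo, wait 30 min at room temperature, read luminescence.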

A short description of assay [5]: Cell Viability - LYMP2-003 (AID 965).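 Also: cells exposed to compounds for 24 h before reading; 0% = DMSO only and full effect = 92 µM tetraoctylammonium bromide; nearly all actives have a fitted effect of over 50% in size.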 To be noted: LYMP2-003 lymphoblastoid cell viability; series mostly up to 92.2 µM. The procedure, abridged: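 Seed 2500 lymphoblastoid cells/well; incubate 5 hr, 37 C; add compounds; incubate 24 hr, 37 C; add CellTiter-Glo, 30 min RT; read luminescence. AC50 from Hill fit.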
Assay [6] can be described thus: Cell Viability - LYMP2-011 (AID 969).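 Also: 0% = DMSO only and full inhibition = 92 µM tetraoctylammonium bromide; nearly all actives have a fitted effect of over 60% in size.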 To be noted: LYMP2-011 lymphoblastoid cells viability; series mostly up to 92.2 µM. An outline of the steps:
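Cytotoxicity qHTS with ATP content as read-out: lymphoblastoid cells (2500/well) exposed to compound for 24 h at 37 C, then luciferase luminescence measured. Concentration-response data fitted with the standard Hill equation to give AC50.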

Assay [7] is described as follows: Cell Viability - LYMP2-013 (AID 970).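 Also: 0% = DMSO only and full inhibition = tetraoctylammonium bromide control; nearly all actives have a fitted effect of over 55% in size.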 To be noted: LYMP2-013 lymphoblastoid cells viability; series mostly up to 92.2 µM. An outline of the steps: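 qHTS cytotoxicity: ATP-dependent luminescence (CellTiter-Glo, 30 min room temperature) read after 24 h compound exposure at 37 C of 2500 LYMP2-013 lymphoblastoid cells per well. Concentration-response fitted with Hill equation to give AC50.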

The nature of assay [8]: Cell Viability - LYMP2-021 (AID 974). Also: % is scaled to controls: 0 for no effect and ±100 for the full control effect; nearly all actives have a fitted effect of over 55% in size. To be noted: LYMP2-021 lymphoblastoid cells viability; series mostly up to 92.2 µM. An outline of the steps: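 AC50 values come from Hill-equation fits to CellTiter-Glo luminescence (ATP content), read after 24 hour compound exposure at 37 C of 2500 LYMP2-021 lymphoblastoid cells/well; tetraoctylammonium bromide as positive control.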

The nature of assay [9]: Cell Viability - LYMP2-002 (AID 977).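 Also: plate controls were DMSO only for no effect and 92 µM tetraoctylammonium bromide for full effect.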 To be noted: LYMP2-002 lymphoblastoid cell viability, qHTS; series mostly up to 92.2 µM. An outline of the steps: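 In this qHTS viability screen, 2500 human lymphoblastoid cells per well receive compound for 24 hr at 37 C, and luciferase-based ATP luminescence gives the viability signal. Tetraoctylammonium bromide serves as positive control.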

The nature of assay [10]: Cell Viability - LYMP2-008 (AID 980). Also: % is scaled to controls: 0 for no effect and ±100 for the full control effect; nearly all actives have a fitted effect of over 60% in size. To be noted: LYMP2-008 lymphoblastoid cell viability, qHTS; series mostly up to 92.2 µM. The procedure, abridged:
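Cytotoxicity determined from ATP-dependent luciferase luminescence (CellTiter-Glo) following 24 h compound exposure of human lymphoblastoid LYMP2-008 cells at 37 C. Concentration-response data fitted to the Hill equation to give AC50.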

A short description of assay [11]: Cell Viability - LYMP2-012 (AID 982).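 Also: cellular ATP by luciferase luminescence where a drop means cytotoxicity; cells exposed to compound for one day before reading; 0% = DMSO only and full loss = 92 µM tetraoctylammonium bromide; nearly all actives have a fitted effect of over 55% in size.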 To be noted: LYMP2-012 lymphoblastoid cell viability qHTS; series mostly up to 92.2 µM.
A short description of assay [12]: Cell Viability - LYMP2-014 (AID 983).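 Also: plate controls were DMSO only for no effect and 92 µM tetraoctylammonium bromide for full effect; nearly all actives have a fitted effect of over 50% in size.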 To be noted: LYMP2-014 lymphoblastoid cells, viability qHTS; series mostly up to 92.2 µM. The procedure, abridged:
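Intracellular ATP loss, read by luciferase luminescence, measures acute cytotoxicity after 24 h compound exposure of lymphoblastoid LYMP2-014 cells (2500/well, 37 C). Concentration-response data fitted to the Hill equation for AC50.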

The nature of assay [13]: Cell Viability - LYMP2-016 (AID 984). Also: % is scaled to controls: 0 for no effect and ±100 for the full control effect; nearly all actives have a fitted effect of over 55% in size. To be noted: LYMP2-016 lymphoblastoid cell viability, qHTS; series mostly up to 92.2 µM. An outline of the steps: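 Cells were seeded at 2500 per well and rested 5 hr before a 24 hr compound exposure at 37 C. Viability was then gauged as cellular ATP by luciferase luminescence, with AC50 values fitted to the Hill equation.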
Assay [14] is described as follows: Cell Viability - LYMP2-020 (AID 986). To be noted: series mostly up to 92.2 µM. An outline of the steps:
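Cytotoxicity in qHTS format: luminescent ATP readout from CellTiter-Glo after 24 h compound exposure at 37 C in complete medium. LYMP2-020 lymphoblastoid cells were seeded at 2500/well; concentration-response data fitted to the Hill equation for AC50.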

Assay [15] can be described thus: Cell Viability - LYMP2-024 (AID 988).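 Also: plate controls were DMSO only for no effect and 92 µM tetraoctylammonium bromide for full effect; nearly all actives have a fitted effect of over 60% in size.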 To be noted: LYMP2-024 lymphoblastoid cell viability; series mostly up to 92.2 µM. The procedure, abridged: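 Cytotoxicity was taken as a decrease in ATP (CellTiter-Glo luminescence) after 24 hr compound exposure at 37 C of LYMP2-024 lymphoblastoid cells, 2500 cells/well. Concentration-response data were fitted to the Hill equation to give AC50.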

Assay [16] can be described thus: Cell Viability - LYMP2-026 (AID 989). Also: % is scaled to controls: 0 for no effect and ±100 for the full control effect; nearly all actives have a fitted effect of over 50% in size. To be noted: LYMP2-026 lymphoblastoid cell viability, qHTS; series mostly up to 92.2 µM. The procedure, abridged:
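Cytotoxicity read as ATP-dependent luminescence (CellTiter-Glo, 30 min room temperature) after 24 h compound treatment at 37 C. LYMP2-026 lymphoblastoid line seeded at 2500 cells/well; AC50 derived by standard Hill equation.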

A short description of assay [17]: Cell Viability - LYMP1-002 - Assay at 40 hr (AID 994).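 Also: 0% = DMSO only and full inhibition = 92 µM tetraoctylammonium bromide; nearly all actives have a fitted effect of over 60% in size.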 To be noted: LYMP1-002 lymphoblastoid cell viability; series mostly up to 92.2 µM. The procedure, abridged:
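Cytotoxicity was read as loss of cellular ATP (CellTiter-Glo luminescence) after 40 hr compound exposure at 37 C of 2500 LYMP1-002 lymphoblastoid cells per well. Concentration-response data were fitted with the standard Hill equation to give AC50.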

Assay [18] in a line: qHTS assay for small molecule antagonists of retinoid X receptor alpha signaling (AID 588546; active = well fitted inhibition curve with a large enough effect in the signal ratio, with a control signal flat, not every such curve was filed as active; the % refers to the signal ratio;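 also: cells stimulated with 9-cis-retinoic acid as agonist; % is scaled to controls: 0 for no effect and ±100 for the full control effect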). To be noted: HEK293T RXRa-UAS-bla, beta-lactamase ratio, antagonist mode; measured here: W530 green channel, cytotoxicity proxy. An outline of the steps:
(§1)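 Beta-lactamase reporter inhibition, read as CCF4 fluorescence ratio (ex 405, em 460/530 nm) after 2 h at RT. HEK293T UAS-bla cells, 2500/well, were stimulated with 9-cis-RA at 500 or 100 nM final alongside test compound for 18 h at 37 C.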

For assay [19], the target named is Retinoic acid receptor RXR-alpha (Homo sapiens) (UniProt P19793). Described as above. To be noted: HEK293T RXRa-UAS-bla, beta-lactamase ratio, antagonist mode. An outline of the steps:
as §1

Assay [20] in a line: qHTS assay for environmental chemicals that activate the Aryl hydrocarbon Receptor (AhR) signaling pathway (AID 651777). Also: % of control where 0% means no effect; nearly all actives have a fitted effect of over 15% in size. To be noted: 1A2-DRE human hepatoma cells, luciferase, 24 h; activation: stronger effect = higher value. The procedure, abridged: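 Measured luciferase activity, read 30 min after One-Glo addition at room temperature, from human hepatoma cells bearing a dioxin response element–CYP1A2 promoter reporter and exposed to compound for 24 hr at 37 C.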

Sequence of Retinoic acid receptor RXR-alpha (Homo sapiens) (P19793 whole entry, looked up): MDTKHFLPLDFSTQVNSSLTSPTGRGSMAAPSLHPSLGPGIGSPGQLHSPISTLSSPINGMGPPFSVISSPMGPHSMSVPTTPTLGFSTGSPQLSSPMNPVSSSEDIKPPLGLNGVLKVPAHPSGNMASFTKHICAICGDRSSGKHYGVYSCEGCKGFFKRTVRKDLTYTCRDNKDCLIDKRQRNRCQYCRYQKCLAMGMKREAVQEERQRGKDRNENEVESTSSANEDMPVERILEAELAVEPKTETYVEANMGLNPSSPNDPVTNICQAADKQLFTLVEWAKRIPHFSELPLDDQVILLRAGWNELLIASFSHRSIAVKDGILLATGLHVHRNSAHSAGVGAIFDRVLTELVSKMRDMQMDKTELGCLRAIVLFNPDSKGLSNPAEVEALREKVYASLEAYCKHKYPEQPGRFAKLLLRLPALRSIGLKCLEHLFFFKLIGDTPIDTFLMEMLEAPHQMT

For the compound `CCCCC(CC)COCCCN` (stereo not drawn), the Potency in assay [1] was > 92 µM (inactive). Moreover, the Potency entry in assay [2], in [3], in [4], in assay [5], in [6] and in assay [7] was “inactive” throughout. The Potency entry in assay [8], in assay [9], in [10], in assay [11], in [12] and in assay [13] was “inactive” in each case. For the same compound, the Potency entry in [14], in assay [15], in assay [16] and in assay [17] was “inactive” each time. In addition, the max response was 3.99% in assay [18] and 10.8% (inactive) in [19]. For the same compound, the activation in [20] is -0.398% (inactive).
For `c1ccc(COCc2ccccc2)cc1`, the Potency in [1] was > 92 µM (inactive). Moreover, the Potency result in assay [2], in [3], in assay [4], in [5], in assay [6] and in assay [7] was “inactive” in each case. For the same compound, the Potency result in [8], in assay [9], in assay [10], in assay [11], in assay [12] and in [13] was “inactive” throughout. Moreover, the Potency entry in [14], in [15], in assay [16] and in assay [17] was “inactive” throughout. Also, the max response in [18] is -0.558%; in [19], -1.13% (inactive). In [20], the activation was -0.601% (inactive).
On to `O=[N+]([O-])c1ccc(F)cc1F`, for which the Potency in assay [1] is > 92 µM (inactive). The Potency result in assay [2], in assay [3], in assay [4], in assay [5], in assay [6] and in [7] was “inactive” throughout. For the same compound, the Potency result in assay [8], in assay [9], in [10], in assay [12], in assay [13] and in [16] was “inactive” in each case. The Potency result in assay [17] was “inactive”. Also, the max response in assay [18] is -4.17%; in [19], 10.7% (inactive). For the same compound, in assay [20], the activation is 0.688% (inactive).
Consider `OCC(CO)(CBr)CBr`, for which the Potency in assay [1] was > 92 µM (inactive). The Potency result in [2], in [3], in assay [4], in assay [5], in [6] and in [7] was “inactive” each time. The Potency result in [8], in assay [9], in assay [10], in [11], in assay [12] and in assay [13] was “inactive” in each case. The Potency result in assay [14], in assay [15], in assay [16] and in assay [17] was “inactive” throughout. The max response was 6.52% and -5.45% in assay [18]; 4.02% (inactive) and -1.76% (inactive) in [19]. For the same compound, the activation in assay [20] was 0.992% (inactive) and 2.31% (inactive).
With `O=[N+]([O-])c1cccc(I)c1`, in assay [1], the Potency was > 92 µM (inactive). For the same compound, the Potency result in assay [2], in [3], in assay [4], in [5], in assay [6] and in [7] was “inactive” throughout. Moreover, the Potency entry in [8], in [9], in assay [10], in assay [11], in [12] and in [13] was “inactive” throughout. Further, the Potency entry in assay [14], in assay [15], in assay [16] and in assay [17] was “inactive” each time. For the same compound, the figures for the max response in assay [18] and in [19] were -5.01% and -4.26% (inactive), respectively. Also, the activation in assay [20] was 0.159% (inactive).
Turning to `c1ccncc1`, the Potency in assay [1] is > 92 µM (inactive). In addition, the Potency result in assay [2], in [3], in [4], in [5], in assay [6] and in assay [7] was “inactive” each time. The Potency entry in assay [8], in assay [9], in assay [10], in assay [11], in assay [12] and in [13] was “inactive” throughout. Also, the Potency entry in assay [14], in [15], in assay [16] and in [17] was “inactive” in each case. Also, the activation in assay [20] was -1.01% (inactive).
In the case of `COc1ccc(C(=O)Nc2ccccc2)cc1[N+](=O)[O-]`, the Potency in [1] was > 92 µM (inactive). In addition, the Potency result in assay [2], in [3], in assay [4], in assay [5], in assay [6] and in assay [7] was “inactive” throughout. Besides, the Potency entry in assay [8], in [9], in [10], in assay [11], in assay [12] and in [13] was “inactive” in each case. Also, the Potency entry in [15], in [16] and in assay [17] was “inactive” in each case. In addition, the values for the max response in assay [18] and in assay [19] were -10.5% and -8.72% (inactive), respectively.
